From PubChem BioAssay
Compounds with a hit are over-represented: about 21% of the library has one in this group of screens.
ClpP mod – qHTS Assay for Activators of ClpP | ATP-dependent Clp protease proteolytic subunit (Bacillus subtilis (strain 168)), P80244 | purified B. subtilis ClpP, FRET peptide cleavage, 20 min | Potency, µM (titrated, usually from 57.5 µM), inactives show at the highest dose activity change, negative = active | hit rate 1.9% among 340,000; active = well fitted falling curve with a large enough effect; inconclusive = small, poorly fitted or top-dose-only effect; inactive = no such curve, though single readings can be large or run the other way; note: potency is the fitted concentration of half-maximal effect; the source files actives as falling curves though it sought activators and does not explain the sign; nearly all actives have a fitted effect of over 65% in size
Target sequence (P80244 whole entry, looked up): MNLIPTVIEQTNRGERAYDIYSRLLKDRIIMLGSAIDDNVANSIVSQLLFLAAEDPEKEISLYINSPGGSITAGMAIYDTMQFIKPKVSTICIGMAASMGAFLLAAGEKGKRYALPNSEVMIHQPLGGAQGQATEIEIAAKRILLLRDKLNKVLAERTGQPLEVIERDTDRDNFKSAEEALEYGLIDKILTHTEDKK
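Purified B. subtilis ClpP, 10 microg/mL final in Tris/HCl pH8 with KCl, BSA, glycerol and Tween-20, cleaved an Abz/nitrotyrosine-quenched decapeptide. Fluorescence (ex 320, em 430) was read at 0 and 20 min at room temperature. Delta was normalized to 5.8 microM ADEP and DMSO/no-enzyme controls.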
DRD3 agonist – D3 dopamine receptor (human) agonism | max activation, % | P35462 | AID 652048 | hit rate 0.58% among 410,000 | D3R DiscoveRx beta-arrestin cells, luminescence, 90 min; in the data active = max activation above about 30%; note: 0% is about no effect
Target sequence (P35462 whole entry, looked up): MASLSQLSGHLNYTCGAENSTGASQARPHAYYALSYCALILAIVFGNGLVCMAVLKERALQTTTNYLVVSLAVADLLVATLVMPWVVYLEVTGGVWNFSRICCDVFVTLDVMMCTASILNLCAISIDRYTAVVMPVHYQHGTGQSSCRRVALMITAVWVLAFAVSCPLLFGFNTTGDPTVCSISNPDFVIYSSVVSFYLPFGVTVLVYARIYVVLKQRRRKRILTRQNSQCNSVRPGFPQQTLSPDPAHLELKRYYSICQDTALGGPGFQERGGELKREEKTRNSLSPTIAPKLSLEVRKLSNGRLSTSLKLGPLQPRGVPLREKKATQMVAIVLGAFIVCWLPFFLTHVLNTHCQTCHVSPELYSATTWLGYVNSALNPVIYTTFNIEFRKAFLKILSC
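Agonist mode: compounds and dopamine controls were applied to plated cells for 90 min at 37 degrees C after an overnight attachment at 1500 cells/well. Luminescent read-out followed 30 - 60 minutes at room temperature with DiscoveRx detection reagent.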
IL1B secr inh – inflammasome signaling inhibition, IL-1 beta readout | activity change, % at 57.5 µM | hit rate 4.7% among 360,000 | THP-1 LPS/ATP IL-1B secretion, AlphaLISA, 16 h; hits give low values | AID 743279; in the data active = activity change below about -50%; inconclusive = mostly about -30% to -49%; note: % is set by controls: 0 for no effect and ±100 for the full control effect
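Secreted IL-1B measured by AlphaLISA bead assay after 16 h compound exposure of THP-1 cells; compounds (final up to 57.5 uM) added 1 h before LPS (250 ng/mL) and ATP (1.25 mM) stimulation; lower signal means less secretion.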
D3 antag – D3 dopamine receptor (human) antagonism. P35462. D3R cells, DiscoveRx beta-arrestin luminescence, antagonist mode; hits give low values. max response, negative = inhibition, %. hit rate 2.5% among 360,000. AID 652054; in the data active = max response below about -50%; inconclusive = no clear call, values can overlap the other calls; note: % is set by controls: 0 for no effect and ±100 for the full control effect
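Cells plated overnight at 1500 cells/well, then exposed to library compounds with dopamine controls for 90 minutes at 37 degrees C. DiscoveRx reagent added for 30–60 minutes at room temperature; luminescence read, quantitative HTS format.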
TDP1 cell noCPT – qHTS for Inhibitors of human tyrosyl-DNA phosphodiesterase 1 (TDP1): qHTS in cells in absence of CPT; DT40 Tdp1-/- hTDP1 cells, no CPT, ATP luminescence, 48 h; Potency, µM (series often up to 46.2 µM), inactives show at the top dose activity change, negative = growth inhibition, most hits filed as inhibitors; hit rate 15% among 420,000; AID 686978, 2013; note: potency is the fitted concentration of half-maximal effect; % is set by controls: 0 for no effect and ±100 for the full control effect; nearly all actives have a fitted effect of over 55% in size
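Luminescent ATP content (CellTiter-Glo) served as the growth readout. Knockout chicken DT40 cells expressing human TDP1 were exposed to compounds without camptothecin for a minimum 48 hr at 37 °C.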
TDP1 cell CPT – growth inhibition of DT40 Tdp1-/-;hTDP1 cells with camptothecin (screen for TDP1 inhibitors) | chicken DT40 Tdp1-/-;hTDP1 cells + 20 nM CPT, ATP luminescence, 48 h | Potency, µM (doses to about 46.2 µM), for the others: top-dose activity change, negative = growth inhibition, most hits filed as inhibitors | hit rate 12% among 420,000 | AID 686979; note: potency is the fitted concentration of half-maximal effect; % is set by controls: 0 for no effect and ±100 for the full control effect; nearly all actives have a fitted effect of over 55% in size
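Cell growth measured by CellTiter-Glo luminescence after a minimum 48 h, 37 C compound exposure with 20 nM CPT in Tdp1-knockout DT40 cells stably expressing hTDP1, seeded 400/well; qHTS titration format.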
Active calls of the source: *. Unless noted, calls come from the whole dose curve; as a rule, active = well fitted inhibition curve with a large enough effect; inconclusive = small, poorly fitted or top-dose-only effect; inactive = flat fitted curve, though single readings scatter.

Results for COC(=O)c1ccc(NC(=O)CSC2=NCCN2)cc1 ?
ClpP mod: -3%; DRD3 agonist: -9; IL1B secr inh: -53*; D3 antag: -1; TDP1 cell noCPT: 15µM*; TDP1 cell CPT: inconclusive

Results for CCCc1[nH]c(=O)c(C#N)c2c1COC(C)(C)C2 ?
ClpP mod: 25µM*; DRD3 agonist: -17; IL1B secr inh: -5; D3 antag: -12; TDP1 cell noCPT: -9%; TDP1 cell CPT: -26%

Results for Cc1sc2ccccc2c1CNC[C@H]1O[C@@H](n2cnc(C(N)=O)n2)[C@H](O)[C@@H]1O ?
ClpP mod: 1%; DRD3 agonist: 48*; IL1B secr inh: -3; D3 antag: 18; TDP1 cell noCPT: -2%; TDP1 cell CPT: 8%

How did COc1ccc(C(=O)Nc2cccc(C(=O)Nc3cc(C)ccn3)c2)cc1 do in these assays?
DRD3 agonist: -8; IL1B secr inh: -2; D3 antag: 11; TDP1 cell noCPT: 21µM*; TDP1 cell CPT: inconclusive

What do the screens show for `O=C(Nc1ccc2c(c1)OCO2)c1cc(C2CCCCN2S(=O)(=O)c2cccs2)on1` (configuration not stated)?
ClpP mod: -2%; DRD3 agonist: 0; IL1B secr inh: -14; D3 antag: 22; TDP1 cell noCPT: 23µM*; TDP1 cell CPT: inconclusive

Results for Cc1ccc(-c2csc(Cc3nc(-c4ccc5c(c4)CCC(=O)N5)cs3)n2)cc1 ?
DRD3 agonist: 2; IL1B secr inh: 35; D3 antag: 16; TDP1 cell noCPT: inconclusive; TDP1 cell CPT: inconclusive

What do the screens show for `COc1ccccc1CNC(=O)C1CC2Cn3c(nc4cc(C)c(C)cc43)C2N1C` (configuration not stated)?
ClpP mod: -7%; DRD3 agonist: -13; IL1B secr inh: 22; D3 antag: -24; TDP1 cell noCPT: -28%; TDP1 cell CPT: -17%

Results for CCCC1=C(C(=O)OCC)C(c2c(C)nn(-c3ccccc3)c2Cl)C(C#N)=C(N)O1 (configuration not stated) ?
ClpP mod: -11%; DRD3 agonist: 1; IL1B secr inh: 8; D3 antag: 26; TDP1 cell noCPT: 21µM*; TDP1 cell CPT: inconclusive

How did CCS(=O)(=O)NC(C)C(c1cccs1)N1CCN(C)CC1 (configuration not stated) do in these assays?
ClpP mod: 2%; DRD3 agonist: -19; IL1B secr inh: -9; D3 antag: -26; TDP1 cell noCPT: -5%; TDP1 cell CPT: -12%

Results for CCN1C(=O)[C@H]2[C@@H](c3ccc(C)cc3)N3C(=O)N(c4ccccc4)C(=O)[C@@]3(Cc3ccccc3)[C@H]2C1=O ?
ClpP mod: 3%; DRD3 agonist: -7; IL1B secr inh: 17; D3 antag: 2; TDP1 cell noCPT: -1%; TDP1 cell CPT: -10%

What do the screens show for `CCc1cnc2c(c1SCC(=O)Nc1ccc(Cl)cc1)c(=O)n(C)c(=O)n2C`?
ClpP mod: -4%; DRD3 agonist: -3; TDP1 cell noCPT: -5%; TDP1 cell CPT: -13%

What do the screens show for `CC(=O)c1cccc(Nc2cc(C)nc3c(C)cc(C)cc23)c1`?
ClpP mod: -1%; DRD3 agonist: -4; IL1B secr inh: -53*; D3 antag: -24; TDP1 cell noCPT: 15µM*; TDP1 cell CPT: inconclusive

Results for O=C(NNC(=O)c1csc(-c2cccs2)n1)c1ccc(Cl)cc1 ?
ClpP mod: -14%; DRD3 agonist: 7; IL1B secr inh: -2; D3 antag: -11; TDP1 cell noCPT: inconclusive; TDP1 cell CPT: inconclusive

How did COc1ccc(OC)c(Nc2nc(-c3cccs3)cs2)c1 do in these assays?
ClpP mod: -11%; DRD3 agonist: -8; IL1B secr inh: inconclusive; D3 antag: 6; TDP1 cell noCPT: -20%; TDP1 cell CPT: -1%

Results for O=C(CN1CCN(CC(=O)Nc2ccc3c(c2)OC2(CCCCC2)O3)CC1)Nc1cccc(F)c1 ?
ClpP mod: 1%; DRD3 agonist: -9; D3 antag: -5; TDP1 cell noCPT: 16µM*; TDP1 cell CPT: 23µM*

Results for O=C(NC1CCCC1)c1cc2c(ccc3ccccc32)o1 ?
ClpP mod: 67%; DRD3 agonist: -3; IL1B secr inh: -8; D3 antag: 1; TDP1 cell noCPT: 21µM*; TDP1 cell CPT: inconclusive

What do the screens show for `COc1ccc(S(=O)(=O)c2cn(Cc3ccccc3)c3cc(N4CCCC4)c(F)cc3c2=O)cc1`?
ClpP mod: inconclusive; DRD3 agonist: -12; TDP1 cell noCPT: 5.2µM*; TDP1 cell CPT: inconclusive

What do the screens show for `COC(=O)C1=CN(c2ccc3c(c2)OCO3)C(N)=C(C#N)C1c1cccc(F)c1` (configuration not stated)?
ClpP mod: -4%; DRD3 agonist: 5; IL1B secr inh: 33; D3 antag: 9; TDP1 cell noCPT: 0.65µM*; TDP1 cell CPT: 1.3µM*

What do the screens show for `CCc1nn2c(=O)cc(COC(=O)C(CC)c3ccccc3)nc2s1` (configuration not stated)?
ClpP mod: -1%; DRD3 agonist: -11; TDP1 cell noCPT: -21%; TDP1 cell CPT: inconclusive

What do the screens show for `Cn1c(=O)c2[nH]c(SCCN)nc2n(C)c1=S`?
ClpP mod: -1%; DRD3 agonist: 6; IL1B secr inh: 30; D3 antag: -3; TDP1 cell noCPT: 10%; TDP1 cell CPT: 5%

What do the screens show for `COc1ccccc1OCc1ccc(C(=O)Nc2ccc(C)c(C)c2)o1`?
ClpP mod: 1%; DRD3 agonist: -1; TDP1 cell noCPT: inconclusive; TDP1 cell CPT: 23µM*

How did CN1C(=O)C(O)(C2CCCCCC2=O)c2ccccc21 (configuration not stated) do in these assays?
ClpP mod: -5%; DRD3 agonist: 9; IL1B secr inh: 10; D3 antag: 7; TDP1 cell noCPT: -4%; TDP1 cell CPT: 12%

How did C(=Cc1c[nH]c2ccccc12)c1nccc2ccccc12 do in these assays?
DRD3 agonist: 0; IL1B secr inh: -82*; D3 antag: 5; TDP1 cell noCPT: inconclusive; TDP1 cell CPT: inconclusive

What do the screens show for `COc1ccc(CC(=O)NCc2ccc(-n3cccc3)cc2)cc1OC`?
ClpP mod: 1%; DRD3 agonist: 1; IL1B secr inh: 21; D3 antag: -10; TDP1 cell noCPT: 2.3µM*; TDP1 cell CPT: 2.3µM*

How did COc1cc(-c2cc(C(=O)NCc3ccco3)c3ccccc3n2)cc(OC)c1OC do in these assays?
ClpP mod: 0%; DRD3 agonist: -18; IL1B secr inh: -15; D3 antag: 13; TDP1 cell noCPT: 2.6µM*; TDP1 cell CPT: inconclusive
